Test results taken from PubChem BioAssay AID1159506 (National Center for Advancing Translational Sciences (NCATS), 2015).
In all, about 59,000 sequences were measured (the read-out: median about -0.00055, lowest 2% from about -2 on). The sample as a whole holds a higher share of the lowest values than the screen did.

Assay: Identification of proteins required for the processing of the EWS-FLI1 nascent transcript;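 further: robust z of luciferase light less the median z of siRNAs with the same seed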
Conditions: TC32 Ewing sarcoma NR0B1-luc vs CMV-luc (EWS-FLI1 target promoter against control promoter), 48 h; screened at 20 nM (by protocol)
Outline: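 Readout: OneGlo luminescence, 48 h post-transfection, TC32-NR0B1-luc vs TC32-CMV-luc in parallel. siRNA 20 nM final, RNAiMax lipid, 600 cells/well; z-score-MAD transformed, then seed-adjusted.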

Row | Sequence | seed-corrected z-score
1 | UAACUUAGAAUUCCAUUUU against DMRTA2 | 0.067
2 | UUUAUCAUUAGGGCUAGGG against DHRS4L1 | 0.864
3 | UUGGAGCAAAAUACAGUGG against NQO1 | 0.331
4 | AAACUUGGUUGAGUGAUCC against KRBA2 | 0.654
5 | UGACUAUGAUGUUGAAUCC against OR8A1 | -1.35
6 | AUCCAGUUCACGUAGGCAG against TPSG1 | -2.87
7 | UAUAGGCCUGCUGAGAUCG against GALT | 0.826
8 | UGUAUUCCAACCUACAAAC against HGSNAT | -0.666
9 | UUGUUCCUCAGGUCAAGUG against GAB2 | 1.13
10 | UUCUUGAUCAUCAUUCACC against SLC7A6OS | 0.569
11 | UUUUCAAACAGGUAACAGC against ATM | 0.359
12 | UAUGUACAGAGACACCAGG against MC5R | -2.92
13 | UUAAAGACUCGGUUCACUG against PLXNA3 | -1.44
14 | UAGAGUUUCGGUUUAAAUG against RBBP5 | 0.215
15 | AAUCUGCUUCUUUAAGUCG against RBBP6 | -2.31
16 | UUCGACUUGGUUGCAAUGG against PPBP | 0.68
17 | UACGUUUCUGAAGAAGGUG against FAM231D | 1.63
18 | UAUGAAUCCAGAUUGAACU against CXCL1 | 0.898
19 | AUUGAGUAUCACGUCAUCC against TTLL4 | -2.43
20 | UGUCAUAACAGCUCCGCGA against ELK1P1 | -0.141
21 | UUGUAGUUCAGCUGGUUGU against SPATA2 | -2.04
22 | UUUGUGCCCUGCGUUUAUC against KCND3 | -0.731
23 | UCUGCUCCAAUAAUCCGGC against ANKS6 | 0.347

Row | Sequence | seed-corrected z-score
24 | UACCGGGAUACAUGCAUGC against KIAA1551 | -2.73
25 | UUCUUGAUGAUCUUUAGCU against LONP1 | 0.0484
26 | UAUAGUUACAUGACUGCUG against SNU13 | -6.52
27 | ACAAUGGCAUCUUGUGGGC against CORT | 0.108
28 | AAAGUCUCCAGUACGAUGU against MROH3P | 1.9
29 | UUAGCUUCAACGGUGUUAC against E2F8 | -1.58
30 | UACUUCUAUGUAGAGGUCC against AKIP1 | -0.138
31 | UAAGCACACAUUUACUUGG against HIST1H2BG | 0.782
32 | UUAGAUCCAUGCUAUAAGC against PMS2P12 | -0.142
33 | UGAGUUUCCACUUCCAGCC against UBQLN4 | -2.2
34 | UACCCAUCAAAGCAAUCGC against LTBP1 | -0.403
35 | UCAUUCAUCAGGUUCAUGC against TPD52L1 | 1.32
36 | UUCUUUAGCAACAUCACAG against CBR4 | 0.335
37 | AUCUGCAUAAUCCUUGUUG against COG2 | -2.77
38 | UCUAGUACUACAUUGGCUU against FLJ32255 | -1.66
39 | ACUGCUUACACUCACAUGG against ZNF490 | -4.22
40 | UAAUAUUACCUUUAUGUUG against TBC1D3P2 | 2.12
41 | ACAGGGACAAUGUAGGAAG against PRSS47 | -2.17
42 | UACCGGAAAGACAAGAUAG against CRYBG3 | 0.146
43 | UAGAUCACCAAGCCCUUCC against EFNB1 | -0.0268
44 | UACCUCUUAAUAAGAUCUG against ATP8A2 | 0.0625
45 | UCAGUUUGAUUAUUUCUCU against RASSF4 | 0.41
46 | UCCGUUUCCACAUAUCUAC against SUPT20H | -0.175

Row | Sequence | seed-corrected z-score
47 | AAUUUUAUCACCCAGAAAC against FCGR2B | 0.134
48 | UUGUAAUCAAAGUAGUAGC against PSMD8 | -5.85
49 | UUCAUUCUCUGCAAAAUCC against NSMCE1 | -0.305
50 | AGUUUAGCUAUGACAAUGG against C2orf66 | 0.917
51 | UUUAGUUCACCCUGAAUCG against NUP54 | -0.0579
52 | UGAACCUCUAGACUCAUAG against ZDBF2 | -0.0347
53 | AUUGCUCUGAAGUGAAUUC against LMO4 | -0.726
54 | UUAUGAUCCAGGUAGAGGA against INHBE | 0.817
55 | AAAAACAACAGAAGCAUGC against TSPAN8 | 0.399
56 | AGGUGGAAGAGAAAUAUCU against OR4D11 | -0.264
57 | UUGUCUUCCUCCAUUGUCG against TSGA10IP | -0.628
58 | AACUGUCUUGUUGCUCUUG against NFKBID | -0.0314
59 | AAUCUAACUGCAUUCGUUG against RSBN1L | 0.409
60 | AUCGGUCACAAAUUGUGGG against ABCE1 | -2.31
61 | AAACUUGUCAUCAGCACGC against MUC13 | 0.662
62 | UAAAGGGAAAUUUCCACCA against CDH16 | 0.815
63 | AAAGAGGUGAUAGAGCACG against PAQR4 | -1.03
64 | UAUUAUUGAUGCGACAUCC against CNGB3 | 0.631
65 | UAGAGAGACAGGGUGCAGG against C1orf162 | -2.87
66 | UGUACUUUAAUAGAGAUAC against MRPS10 | -0.197
67 | UUGUUGUCCAUAAUUGUCC against RNF8 | 1.95
68 | AUUCUCACCAGACAUCCUG against KRT74 | 1.12
69 | UUUGGUAAACUUCUGACUC against AFP | 0.408

Row | Sequence | seed-corrected z-score
70 | UGAAGUUAAUGGGCCCUGG against MYL12BP2 | 0.711
71 | UCUUGUCGAAAAGCUCACC against KIAA1161 | 0.789
72 | UGAUGUACAGCUGAGGACC against ELMO2 | -2.32
73 | AAACCUAUUCCUUCCAUUU against ARL6IP5 | 0.0394
74 | UAGCUGUGUGGAUCAGUGC against LOC642502 | -2.62
75 | UUACUUCAAAACGGUAUCC against ASB17 | -9.19
76 | AUAUGUAUCAGAACUGGGA against SAE1 | -0.67
77 | UGUUGAGUAAGGAGGGACC against HSPB8 | -0.073
78 | UACAGUCAAAGCUCCGUUC against GFI1 | 1.42
79 | UUGCGCUCUAGUUCCAGGC against PRPH | -0.44
80 | UCAUUAGUAAUAUCGUCGG against HSP90AA1 | -0.64
81 | AAACUGUGAAGCGUAAGUG against FAM188B | -4.34
82 | AAUAGUACCACCAAAGCAC against ELOVL2 | -0.0356
83 | UAGUAAGAAGAGUCAAUGC against PGA5 | -0.472
84 | AUCUUUACGAGCUUCAGCC against FAM185BP | 1.55
85 | UGCUUGAACGUGUCCGUCC against LRRC4B | -0.284
86 | UGAAAUACGGAUGACAUUC against AKR1C3 | -1.21
87 | AACAGCUCUCUGGUAAGCG against RPS23P8 | -0.758
88 | UUGUUUGCAGGAAGGGAGG against LOC643770 | -0.34
89 | UUCCGCAGCAAUGAUAGGC against TMEM132D | -0.636
90 | UAUUGUGCAAUUUGGUGGG against KLF13 | 0.422
91 | CAGAUUCUGACGCUUUGUG against LIMD1-AS1 | -1.25
92 | AGCCUUAGACGUGCAGUUG against RPL36AP31 | -2.33

Row | Sequence | seed-corrected z-score
93 | UCUGCGUACUCAUCCAUCC against GALNT10 | 0.408
94 | AAUCUUUGGAGUACGCUGG against B2M | -0.0765
95 | UAUAGGAGCUCUAGGAUCU against CSTF2T | -0.439
96 | UGUCUAAUGACAAUGCUGU against UBR5 | -0.38
97 | UUCUAAGAAAGCGAGCUGC against EID2B | -0.614
98 | UUCGGGUCCACUGAUUUCC against CHMP4B | -1.35
99 | UUUUGAUUAACUCGAGGAG against TSSK1B | 0.323
100 | AUUGAUGUCAAUCACAUGC against PCDHGA3 | -0.895
101 | UAGGUUGUGACUGGUGGUG against ARID5A | -3.43
102 | UGCUGAAACCUUGAUGUGC against CRTC3 | 1.11
103 | UAUCCUAAAAUCGCUGUUG against ARNTL2 | -0.114
104 | AUGGGAGUCACAACAGUGU against OR10A5 | -9.99
105 | UUCCGGAUUACACCAGUGC against FAM171A2 | 0.108
106 | UCUACAAGUAAUGAAGGCC against ZFP62 | 0.853
107 | UAUCAUUGCGUGUUGCUGC against BBOF1 | 0.0553
108 | UUGGUGGUGAACAUAGGGA against TAL1 | -0.201
109 | UGAGUCAUAAGAAGGGUCU against FLI1 | -6.98
110 | UUUGGCAAGACUUAACUUG against SCGB1D2 | 0.678
111 | UCUGUAACCUUGGUAAGGC against C10orf2 | 0.0621
112 | ACAUCCUUAAGAAAUAUGG against PLEKHA2 | -0.563
113 | UGCUCUAGCACAGUGUUCC against CCDC87 | -2.86
114 | ACAUCAACCACUACAGUGC against PCDHB7 | -0.314
115 | AAACCUUCCGGUUUAGAUG against KCNH5 | -0.00192

Row | Sequence | seed-corrected z-score
116 | AUCGAUUCCAUUUCAAGGC against SERHL | 0.0431
117 | UUCUGCAUCAUAAUUGUCG against ADPRHL1 | -0.679
118 | UUCUCAUCGAGCCUGAAGU against FAM187B | 1.36
119 | UGAGGUACAGUGAACAAGG against TMEM110 | -0.57
120 | UAGUUUAACCUUGUCAUCC against CASC4 | -0.368
121 | UUGAGGUCAAUUUCGGCUG against H2AFY2 | -0.937
122 | AAAGCCCAAAUAUAGUUCC against NEUROD4 | 0.947
123 | ACACUGACAAAUGUUAGGC against VWDE | -2.22
124 | UGUUAAGUAGAAAAUAACC against CD83 | 0.552
125 | AUAGAUACCUAGGUCAACC against NEU3 | 0.24
126 | UCAUCAUCAAAGGCGAUGG against GDNF | -2.86
127 | AAUGUAUCUAAGCAACUUC against DDIAS | -0.473
128 | UUGUGGGUGGUGAAGAGGC against EPOR | 0.293
129 | UCCAAGGUCAGUGUGAUCC against ZDHHC23 | 0.574
130 | UCUACUUUUCACAAUGACC against GCLM | -0.666
131 | UGAUGCACGAGAAGAAGCC against KCNK3 | -13.5
132 | UAGAUUCUCGUGCACAGCC against KIFC3 | 0.0224
133 | UUUGGGUCCUCGAUCACCC against COL8A1 | -1.06
